In ChEMBL document CHEMBL1201862, “PubChem BioAssay data set” (2004):
Among all 400,000 compounds or so, about 2,100 (0.53%) were called active. Another 14% or so got no clear call; they are omitted. The sample holds actives, similar compounds and a random draw of the others, so the mix is not that of the screen. The rule behind the calls is not given here.

The compounds below were run against Ataxin-2 (Homo sapiens) (UniProt Q99700) (assay: qHTS for Inhibitors of ATXN expression.).
Format: functional

Chain of Ataxin-2 (Homo sapiens) (Q99700 whole entry): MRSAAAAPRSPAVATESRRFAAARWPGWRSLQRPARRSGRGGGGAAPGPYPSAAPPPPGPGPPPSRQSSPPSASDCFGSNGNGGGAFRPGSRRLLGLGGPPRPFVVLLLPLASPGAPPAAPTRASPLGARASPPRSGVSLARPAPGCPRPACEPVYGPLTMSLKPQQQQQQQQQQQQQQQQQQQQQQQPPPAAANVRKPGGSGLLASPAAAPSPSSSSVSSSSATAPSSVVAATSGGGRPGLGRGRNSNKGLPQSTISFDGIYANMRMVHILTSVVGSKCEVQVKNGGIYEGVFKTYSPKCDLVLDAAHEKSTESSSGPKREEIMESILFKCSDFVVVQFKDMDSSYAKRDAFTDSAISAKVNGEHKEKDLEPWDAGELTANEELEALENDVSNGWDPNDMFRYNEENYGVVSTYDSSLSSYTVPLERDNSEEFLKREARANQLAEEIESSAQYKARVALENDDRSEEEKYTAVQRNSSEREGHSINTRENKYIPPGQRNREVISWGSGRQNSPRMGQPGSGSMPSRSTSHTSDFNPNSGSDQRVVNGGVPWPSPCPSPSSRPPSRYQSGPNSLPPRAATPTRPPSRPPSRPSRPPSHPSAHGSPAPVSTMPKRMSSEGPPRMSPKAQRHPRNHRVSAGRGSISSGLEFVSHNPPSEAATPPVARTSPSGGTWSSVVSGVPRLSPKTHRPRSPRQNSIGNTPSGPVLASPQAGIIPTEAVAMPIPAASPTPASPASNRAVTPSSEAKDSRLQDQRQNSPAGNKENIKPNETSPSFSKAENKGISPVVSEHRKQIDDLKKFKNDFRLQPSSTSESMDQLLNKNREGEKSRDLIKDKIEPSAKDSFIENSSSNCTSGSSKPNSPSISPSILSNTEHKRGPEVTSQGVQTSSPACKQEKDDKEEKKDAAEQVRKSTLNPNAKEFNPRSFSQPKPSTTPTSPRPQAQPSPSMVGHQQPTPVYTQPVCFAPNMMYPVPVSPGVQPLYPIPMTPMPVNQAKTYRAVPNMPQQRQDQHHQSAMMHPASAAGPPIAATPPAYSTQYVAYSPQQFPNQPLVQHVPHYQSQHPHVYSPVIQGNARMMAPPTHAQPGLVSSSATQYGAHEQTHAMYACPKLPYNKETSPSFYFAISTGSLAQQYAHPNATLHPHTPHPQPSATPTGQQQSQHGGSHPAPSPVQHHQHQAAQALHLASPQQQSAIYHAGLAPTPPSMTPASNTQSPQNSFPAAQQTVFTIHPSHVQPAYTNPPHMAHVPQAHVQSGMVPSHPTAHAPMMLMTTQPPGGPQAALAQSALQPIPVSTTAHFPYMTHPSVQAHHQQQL

SMILES	Potency
CCCCNC(=O)CCN1N=C(c2ccccc2)CCC1=O	inactive
CCOC(=O)c1[nH]c2ccc(F)cc2c1NC(=O)CN1CCN(C/C=C/c2ccccc2)CC1	39.8 µM (active)
CN(C)/C=N/c1nc2nccc(-c3cccs3)n2n1	inactive
O=C1OCCN1C(=O)[C@H]1[C@H](c2ccc(Cl)cc2)C(c2ccccc2)=NN1c1ccccc1	inactive
Cc1ccc(-n2nnc3c(=O)n(CC(=O)N4CCOCC4)cnc32)cc1	inactive
COc1ccccc1N=C(NS(=O)(=O)c1ccc(C)cc1)c1ccccc1	inactive
O=C(Nc1ccc(Cl)cn1)c1ccccc1SCc1ccccc1	inactive
O=C(Nc1nc2c(s1)CN(Cc1ccccc1)CC2)c1c(F)cccc1F	inactive
COc1ccc(Cn2c(C(=O)O)c(CNCc3ccc(C)o3)c3ccc(C)cc32)cc1	17.8 µM (active)
Fc1ccc(-n2cc(-c3ccccc3)c3c(S)ncnc32)cc1	39.8 µM (active)
COCCCNC(=O)/C(C#N)=C/c1c(N2CCN(C)CC2)nc2c(C)cccn2c1=O	inactive
CCN1/C(=C/c2ccc3cc(C)ccc3[n+]2C)Sc2ccc3sccc3c21	17.8 µM (active)
O=c1cc(CSc2nc(O)c3ccccc3n2)c2ccc(O)cc2o1	inactive
CN1CCN(C2=C(Cl)C(=O)c3ccccc3C2=O)CC1	16.8 µM (active)
O=C(CCCNC1=NS(=O)(=O)c2ccccc21)Nc1ccc(Cl)cc1	inactive
COc1ccc(-c2nnc(-c3ccccc3)o2)cc1OC	inactive
COc1cccc(C(C(=O)NC(C)(C)C)N(C(=O)CCC(=O)Nc2cc(C)on2)c2ccc3c(c2)OCCO3)c1OC (configuration not stated)	inactive
Cn1c2ccccc2c2nnc(NN)nc21	inactive
Cc1cccn2cc(-c3cc4ccccc4oc3=O)nc12	inactive
O=C(CN(CCc1ccccc1)C(=O)c1csnn1)NCc1ccc(F)cc1	inactive
CC(OC(=O)c1ccc([N+](=O)[O-])s1)C(=O)NC1CCCCC1C (configuration not stated)	inactive
CC(C)C(N)c1csc(NC(=O)Nc2cccc(C(F)(F)F)c2)n1 (configuration not stated)	35.5 µM (active)
CC#CCN(Cc1ccco1)C(=O)C1CCC(=O)N(CCc2cccc(F)c2)C1 (configuration not stated)	inactive
C=CCOc1c(Br)cc(CNCCCN2CCOCC2)cc1OC	inactive
Cc1ccc(C(=O)Nc2cccc(-c3nc(CNC(=O)c4ccc5ccccc5n4)c(C)o3)c2)s1	inactive
c1cc2c3c(cccc3c1)C(N1CCOCC1)=N2	inactive

SMILES	Potency
CCOc1ccc(CCN2C(=O)C(=O)N([C@@H](CC(C)C)CN3CCC[C@H]3CN3C(=O)C(=O)NC[C@@H]3Cc3ccccc3)C[C@@H]2Cc2ccccc2)cc1	25.1 µM (active)
CN1CCN(S(=O)(=O)c2ccc(Sc3nnnn3-c3ccccc3)c([N+](=O)[O-])c2)CC1	39.8 µM (active)
C/C(CC1CC2=C(CC1(C)C)C(C)(C)CCC2)=N\NC(N)=S (configuration not stated)	35.5 µM (active)
Oc1cnnc(Nc2ccc(Nc3ccccc3)cc2)n1	inactive
N#Cc1ccccc1Cn1cc(/C=C/[N+](=O)[O-])c2ccccc21	29.9 µM (active)
Cc1c(CC(=O)NCc2ccccc2Cl)c(=O)oc2cc(O)ccc12	inactive
COc1ccccc1-c1cc(C(=O)Nc2cc(C)n(Cc3ccc(Cl)cc3)n2)no1	28.2 µM (active)
Cc1sc2ncn(CC(=O)NCC3COc4ccccc4O3)c(=O)c2c1S(=O)(=O)N1CCCCC1 (configuration not stated)	inactive
COC(=O)C(N)Cc1ccc(OC)c([N+](=O)[O-])c1 (configuration not stated)	inactive
Cc1nonc1NC(=O)CSc1nc2ccccc2cc1C#N	inactive
CCCCOCCCNC(=O)C[C@@H]1C[C@@]2(C(=O)OC)CCCCC=C2N(CCC2=CCCCC2)C1=O	35.5 µM (active)
CCCOc1ccc(C2c3c(-c4ccccc4O)n[nH]c3C(=O)N2Cc2cccnc2)cc1 (configuration not stated)	35.5 µM (active)
NC(COCc1ccccc1)c1csc(NC(=O)Nc2cccc(C(F)(F)F)c2)n1 (configuration not stated)	39.8 µM (active)
Cc1c(CCC(=O)NCCc2ccccc2)c(=O)oc2cc(O)ccc12	inactive
N=c1c(C(=O)NCC2CCCO2)cc2c(=O)n3ccccc3nc2n1Cc1ccccc1Cl (configuration not stated)	inactive
O=C1CCCc2nc3c(cc21)C(O)Oc1c-3ccc2ccccc12 (configuration not stated)	inactive
CC1CCCCC12NC(=O)N(CC(=O)OCc1cccc(F)c1)C2=O (configuration not stated)	inactive
O=C(N/N=C/c1cc(Br)c(O)c(Br)c1)c1cc2c(ccc3ccccc32)o1	inactive
COc1ccc(/C=C/CN2CCCC(CCC(=O)NCc3ccc(F)c(F)c3)C2)cc1 (configuration not stated)	inactive
CC(C)C[C@H](NC(=O)c1[nH]cnc1C(=O)Nc1ccc(CNC(=O)OC(C)(C)C)cc1)C(=O)OC(C)(C)C	28.2 µM (active)
COC(=O)c1sc2nc3c(cc2c1N)CCCC3	inactive
O=C(Cn1ncc(Cl)c(Cl)c1=O)Nc1ccc2c(c1)OCO2	35.5 µM (active)
COc1ccc(N2CCN(CC(=O)NC(=O)NC(C)(C)C)CC2)cc1	inactive
CC1=C/C(=N\OS(=O)(=O)c2ccccc2)C(C(C)C)=CC1=O	31.6 µM (active)
Cc1ccsc1C(=O)Nc1ccc(O)c(-c2nc3ccccc3s2)c1	inactive
CC(=O)Nc1ccc(N2C(=O)c3cccc4c(O)ccc(c34)C2=O)cc1	inactive

SMILES	Potency
COc1ccc2sc(N(CCCN(C)C)C(=O)c3ccc(S(=O)(=O)N4CCCc5ccccc54)cc3)nc2c1	39.8 µM (active)
COc1ccc(C2CC(c3ccc(Cl)cc3)=NN2c2ccc(S(N)(=O)=O)cc2)cc1 (configuration not stated)	inactive
COc1ccc(C(=O)/C=C/c2ccc(N(C)C)cc2)c(OC)c1	inactive
O=C(NNC(=O)NC1CCCCC1)NC1CCCCC1	inactive
Cc1csc(NC(=O)c2c(-c3ccccc3)noc2C)n1	inactive
C=CCNC(=O)c1c(N)n(-c2cccc(S(N)(=O)=O)c2)c2nc3ccccc3nc12	inactive
CCSc1nnc2nc3c(c(O)n12)C1(CCCC1)Cc1ccccc1-3	inactive
CC(=O)Nc1ccc2nc3ccccc3nc2c1	inactive
COCOc1ccc(/C=C2/Oc3cc(OCOC)cc(OCOC)c3C2=O)c(OCOC)c1	inactive
CCOC(=O)N1CCN(C(=O)C2CCN(C(=O)c3ccccc3C)CC2)CC1	35.5 µM (active)
c1ccc(-c2cn3nc4c(nc3n2)CCCC4)cc1	inactive
O=C(Nc1ccc(S(=O)(=O)N2CCCC2)cc1)c1ccc([N+](=O)[O-])o1	37.7 µM (active)
Cc1ccc(CCNC(=O)c2cc(S(=O)(=O)N3CCOCC3)cn2C)cc1	inactive
CCC1CSC(Nc2ccc(C(=O)/C=C/c3ccc(OC)c(OC)c3)cc2)=N1 (configuration not stated)	39.8 µM (active)
COc1ccccc1-c1sc2ccccc2c1C#Cc1ccc(N(C)C)cc1	inactive
S=C(c1ccc(-c2ccc(Br)cc2)o1)N1CCOCC1	inactive
Cc1ccc(-c2[nH]ncc2/C=N/n2c(COc3ccccc3)nc3ccccc3c2=O)cc1	39.8 µM (active)
O=C(Nc1ccccc1)Nc1cccc2nsnc12	inactive
O=C1OCCN1C(=O)[C@H]1[C@H](c2ccccc2)C(c2ccccc2)=NN1c1ccc(Br)cc1	inactive
COc1ccc(-c2cc3nc(C)c(CCC(=O)NCc4ccc(F)cc4)c(C)n3n2)c(OC)c1	inactive
O=S(=O)(c1ccccc1)N1CCN=C1SCc1cccnc1	inactive
CC(C)(C)c1ccc(SCCc2cccnc2)cc1	inactive
CCOC(=O)c1c(N)n(C2CC(C)(C)NC(C)(C)C2)c2nc3ccccc3nc12	inactive
C=CCn1c(=N)c(C(=O)NCCCOC)cc2c(=O)n3ccccc3nc21	inactive
CN(C)S(=O)(=O)c1cccc(NC(=S)N/N=C/C2CC=CCC2)c1 (configuration not stated)	inactive
Fc1ccc(Br)cc1C1C=C(c2ccc(Br)cc2)Nc2ncnn21 (configuration not stated)	inactive

SMILES	Potency
Cc1cccc(Nc2nc(NCc3ccco3)c3ccccc3n2)c1	25.1 µM (active)
CCc1ccc(/C=C(/C#N)c2nc(-c3ccc(C)cc3)cs2)cc1	inactive
COc1ccc(/C=C/C(=O)Nc2cccnc2)cc1OC	inactive
Cc1ccc(-n2c(=O)c(C#N)cc3c(=O)n4ccccc4nc32)cc1C	inactive
C(=Cc1cnc2ccccc2n1)c1ccc2c(c1)OCO2	inactive
CC(Oc1ccc(Cl)cc1)C(=O)Nc1sccc1C(N)=O (configuration not stated)	inactive
Clc1cccc(N/N=C/c2ccc(N3CCOCC3)s2)c1	39.8 µM (active)
Cc1ccc(CC2(OCCN(C)C)CCC(C(C)(C)C)CC2)cc1 (configuration not stated)	42.3 µM (active)
COc1ccc(/C=C(\C)C(=O)c2c(C)cc(C)nc2O)cc1	inactive
CSc1nc(O)c(C(c2ccc(C)cc2)c2c(O)nc(SC)nc2O)c(O)n1	inactive
Cc1ccc(F)c([C@H]2[C@H]3C=CC[C@@H](C)[C@@H]3C(=O)N2Cc2ccccc2)c1	39.8 µM (active)
CCOC(=O)c1c(CC(C)C)csc1N	inactive
C=CCNC(=O)C1CC(=O)N(c2ccc(OCC(=O)N3CCCC3)cc2)C1 (configuration not stated)	inactive
COCCNC(=O)c1c(N)n(/N=C/c2cccs2)c2nc3ccccc3nc12	inactive
O=C(Nc1nc2n(n1)C(c1ccc(F)cc1)C=C(c1ccccc1)N2)c1ccc(Cl)cc1 (configuration not stated)	inactive
COC(=O)c1cc(=O)nc(NN=C2c3ccccc3-c3ccccc32)s1	14.1 µM (active)
COCCn1/c(=N/C(=O)c2cc(-c3cccs3)nc3ccccc23)sc2cc(S(N)(=O)=O)ccc21	inactive
Cc1sc2ncn(CC(=O)NCCCC(=O)N3CCN(Cc4ccc5c(c4)OCO5)CC3)c(=O)c2c1C	inactive
O=C(NCc1nnc2c3ccccc3c(-c3ccccc3)nn12)c1ccc(Cl)cc1	inactive
CC(C)Cn1c(N)c(C(=O)NCCN2CCOCC2)c2nc3ccccc3nc21	inactive
Cn1c(C(=O)N2CCOCC2)cc2c(=O)n3ccccc3nc21	inactive
COc1ccc(-n2nc3c(N4CCCC(C(=O)NCc5ccc(C)cc5)C4)nnc(C)c3c2C)cc1 (configuration not stated)	17.8 µM (active)
O=[N+]([O-])c1ccc(NN=Cc2ccccc2O)nc1	20 µM (active)
COc1ccc(OC(C)C(=O)Nc2ccc(F)cc2F)cc1 (configuration not stated)	inactive
